Laboratory results: PubChem BioAssay (NCATS)
Records with an inconclusive call do not appear. A number with no mark means an inactive call. The source made the active and inactive calls. Calls follow the shape of the dose curve; as a rule, active = well fitted inhibition curve with a large enough effect; inconclusive = small, poorly fitted or top-dose-only effect; inactive = flat fitted curve, though single readings scatter.

The compounds below were run on CP215 (assay: qHTS profiling for inhibitors of Plasmodium falciparum proliferation (AID 504749; also: nearly all actives have a fitted effect of over 60% in size;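 as to activity, negative = inhibition: 0% = DMSO vehicle and full inhibition = artemisinin control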)). Conditions: P. falciparum in erythrocytes, SYBR Green DNA, 72 h; series mostly up to 28.7 µM; activity, negative = inhibition: at the top concentration.
In short: (§1)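 Quantitative HTS: compounds pinned into medium, infected erythrocytes added (0.3% parasitemia, 2.5% hematocrit), 72 h culture at 37 C under 5% CO2. Saponin/Triton lysis with SYBR Green I, overnight RT, then fluorescence read.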
Potency is read from the fitted curve at half-maximal effect.

In the case of `C[C@@H](NCCCc1cccc(C(F)(F)F)c1)c1cccc2ccccc12`, the Potency is reported as 10700 nM (active).
`COc1cc(NCc2ccc3nc(N)nc(N)c3c2C)cc(OC)c1OC` was tested, and the Potency was 675 nM (active).
In the case of `NC(N)=NC(N)=NCCc1ccccc1`, the Potency is reported as “inactive”.
`CC(C)NCC(O)c1ccc(NS(C)(=O)=O)cc1` (centres undefined) was tested, and the Potency was “inactive”.
In the case of `N=C(N)c1ccc(OCCCCCOc2ccc(C(=N)N)cc2)cc1`, the Potency is reported as 1070 nM (active).
In the case of `COc1cc([C@@H]2c3cc4c(cc3[C@H](O)[C@H]3COC(=O)[C@H]23)OCO4)cc(OC)c1OC`, the Potency is reported as 13500 nM (active).

In order of falling “activity, negative = inhibition” value:
1. N[C@@H](Cc1ccc(O)c(O)c1)C(=O)O  17.4%
2. Cc1nnc(NS(=O)(=O)c2ccc(N)cc2)s1  12.8%
3. NCCCC(O)(P(=O)(O)O)P(=O)(O)O  4.88%
4. O=c1cc(O)c(Cl)c[nH]1  2.91%
5. CNC1CCCN(c2c(F)cc3c(=O)c(C(=O)O)cn(C4CC4)c3c2OC)C1 (centres undefined)  2.44%
6. COc1ccc(-c2ccc3cc(C(=O)O)ccc3c2)cc1C12CC3CC(CC(C3)C1)C2  2.2%
7. S=P(N1CC1)(N1CC1)N1CC1  1.55%
8. CC(C)OC(=O)C(C(=O)OC(C)C)=C1SC=CS1  1.46%
9. CCCc1nc(C)c2c(=O)[nH]c(-c3cc(S(=O)(=O)N4CCN(CC)CC4)ccc3OCC)nn12  0.394%
10. CC(=O)Oc1ccccc1C(=O)Nc1ncc([N+](=O)[O-])s1  0.041%
11. CC1=CC(=O)c2ccccc2C1=O  -0.105%
12. Nc1nc(N)c2nc(CNc3ccc(C(=O)NC(CCC(=O)O)C(=O)O)cc3)cnc2n1 (centres undefined)  -0.361%
13. O=S(=O)(O)CCS  -0.91%
14. Nc1nc(N)nc(-c2cc(Cl)ccc2Cl)n1  -1.22%
15. CNNCc1ccc(C(=O)NC(C)C)cc1  -1.37%
16. CCc1cc(C(N)=S)ccn1  -3.17%
17. OC(Cn1cncn1)(Cn1cncn1)c1ccc(F)cc1F  -4.11%
18. CCOC(=O)c1ccc(C#Cc2ccc3c(c2)C(C)(C)CCS3)nc1  -8.67%

In order of falling “activity, negative = inhibition” value:
1. Nc1[nH]c(=O)ncc1F  10.6% [at 12.8 µM]
2. COC(=O)Nc1nc2ccc(Sc3ccccc3)cc2[nH]1  -0.278% [at 12.8 µM]
3. CC(C)(Sc1cc(C(C)(C)C)c(O)c(C(C)(C)C)c1)Sc1cc(C(C)(C)C)c(O)c(C(C)(C)C)c1  -0.627% [at 12.8 µM]
4. Cc1cccc(N(C)C(=S)Oc2ccc3ccccc3c2)c1  -1.8% [at 12.8 µM]

These compounds were tested on CP217 in the same assay as above. Conditions: P. falciparum in erythrocytes, SYBR Green DNA, 72 h; series mostly up to 28.7 µM; activity, negative = inhibition: at the top concentration.
In short: as §1

For `C[C@@H](NCCCc1cccc(C(F)(F)F)c1)c1cccc2ccccc12`, the Potency was 7940 nM (active).
With `COc1cc(NCc2ccc3nc(N)nc(N)c3c2C)cc(OC)c1OC` the Potency was 282 nM (active).
`NC(N)=NC(N)=NCCc1ccccc1` was tested, and the Potency was “inactive”.
In the case of `C1CCC(C(CC2CCCCN2)C2CCCCC2)CC1` (centres undefined), the Potency is reported as 10000 nM (active).
`CC(C)NCC(O)c1ccc(NS(C)(=O)=O)cc1` (centres undefined) was tested, and the Potency was “inactive”.
With `COc1cc2c(Nc3ccc(Br)cc3F)ncnc2cc1OCC1CCN(C)CC1` the Potency was 447 nM (active).
For `N=C(N)c1ccc(OCCCCCOc2ccc(C(=N)N)cc2)cc1`, the Potency was 2240 nM (active).

In order of rising “activity, negative = inhibition” value:
1. CCOC(=O)c1ccc(C#Cc2ccc3c(c2)C(C)(C)CCS3)nc1  -24.1%
2. CCCc1nc(C)c2c(=O)[nH]c(-c3cc(S(=O)(=O)N4CCN(CC)CC4)ccc3OCC)nn12  -16.8%
3. CNC1CCCN(c2c(F)cc3c(=O)c(C(=O)O)cn(C4CC4)c3c2OC)C1 (centres undefined)  -13.4%
4. CNNCc1ccc(C(=O)NC(C)C)cc1  -10.4%
5. CC(=O)Oc1ccccc1C(=O)Nc1ncc([N+](=O)[O-])s1  -8.56%
6. Nc1nc(N)nc(-c2cc(Cl)ccc2Cl)n1  -3.69%
7. O=S(=O)(O)CCS  -3.22%
8. Nc1nc(N)c2nc(CNc3ccc(C(=O)NC(CCC(=O)O)C(=O)O)cc3)cnc2n1 (centres undefined)  -2.41%
9. CC[C@H](C)C(=O)O[C@H]1C[C@@H](C)C=C2C=C[C@H](C)[C@H](CC[C@@H]3C[C@@H](O)CC(=O)O3)[C@H]21  -1.87%
10. CCc1cc(C(N)=S)ccn1  -0.942%
11. CC1=CC(=O)c2ccccc2C1=O  -0.896%
12. COc1ccc(-c2ccc3cc(C(=O)O)ccc3c2)cc1C12CC3CC(CC(C3)C1)C2  0.653%
13. O=c1cc(O)c(Cl)c[nH]1  0.689%
14. S=P(N1CC1)(N1CC1)N1CC1  0.769%
15. CC(C)OC(=O)C(C(=O)OC(C)C)=C1SC=CS1  1.27%
16. Cc1nnc(NS(=O)(=O)c2ccc(N)cc2)s1  2.73%
17. NCCCC(O)(P(=O)(O)O)P(=O)(O)O  5.15%
18. OC(Cn1cncn1)(Cn1cncn1)c1ccc(F)cc1F  9.34%

In order of falling “activity, negative = inhibition” value:
1. COC(=O)Nc1nc2ccc(C(=O)c3ccccc3)cc2[nH]1  5.46% [at 12.8 µM]
2. CC(C)(Sc1cc(C(C)(C)C)c(O)c(C(C)(C)C)c1)Sc1cc(C(C)(C)C)c(O)c(C(C)(C)C)c1  0.724% [at 12.8 µM]
3. COC(=O)Nc1nc2ccc(Sc3ccccc3)cc2[nH]1  -1.38% [at 12.8 µM]
4. Nc1[nH]c(=O)ncc1F  -5.29% [at 12.8 µM]
5. Cc1cccc(N(C)C(=S)Oc2ccc3ccccc3c2)c1  -10.3% [at 12.8 µM]
6. O=C(O)c1cn(C2CC2)c2cc(N3CCNCC3)c(F)cc2c1=O  -24.4% [at 12.8 µM]
